# Source: PubChem (The Scripps Research Institute Molecular Screening Center)
# FBW7 activator: activators of human E3 ligase FBW7 | AlphaScreen FBW7–phospho-cyclin E peptide binding, activator screen | hit rate 0.13% among 650,000 | AID 1259310 | normalized activity (activation), % at 26.1 µM; in the data active = normalized activity above about 1.9%;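 also: purified mutant Fbw7 with reduced substrate affinity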
# TEAD-YAP inh: TEAD-YAP interaction inhibition; HEK-TIYL cells, TEAD-Gal4/YAP UAS-luciferase luminescence; inhibition, % at 9.12 µM; hit rate 1.4% among 640,000; in the data active = inhibition above about 32%;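 also: 0% = median of test compound wells and 100% = reference inhibitor wells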
# MITF inh: blocks human microphthalmia-associated transcription factor | O75030 | AlphaScreen MITF homodimerization, bead proximity signal | inhibition, % at 2.6 µM | hit rate 0.91% among 650,000; in the data active = inhibition above about 50%;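 also: 0% = vehicle wells with protein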
# Target sequence (O75030 whole entry, looked up): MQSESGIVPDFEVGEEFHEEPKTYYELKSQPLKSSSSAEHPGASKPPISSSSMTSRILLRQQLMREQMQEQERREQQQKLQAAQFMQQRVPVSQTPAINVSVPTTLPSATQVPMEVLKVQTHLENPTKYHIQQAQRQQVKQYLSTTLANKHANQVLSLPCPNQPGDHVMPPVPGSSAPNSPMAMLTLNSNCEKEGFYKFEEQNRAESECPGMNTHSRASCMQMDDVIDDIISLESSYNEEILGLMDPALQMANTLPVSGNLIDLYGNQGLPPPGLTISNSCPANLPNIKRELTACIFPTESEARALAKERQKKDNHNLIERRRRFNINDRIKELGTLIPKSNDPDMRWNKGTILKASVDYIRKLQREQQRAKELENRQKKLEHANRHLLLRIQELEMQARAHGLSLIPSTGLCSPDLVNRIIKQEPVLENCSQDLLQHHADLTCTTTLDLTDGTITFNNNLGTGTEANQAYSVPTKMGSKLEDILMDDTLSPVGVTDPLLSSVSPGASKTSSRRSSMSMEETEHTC
# GPR151 activ: activates the human receptor GPR151 | Q8TDV0 | PathHunter beta-arrestin GPR151 cells, luminescence | activation, % at 11.2 µM | hit rate 1% among 650,000; in the data active = activation above about 4.9%;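 also: 0% = median of compound wells and 100% = cells with positive control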
# The depositor's hits bear a star; . = no result given. Most compounds without a hit are left out; they make up all but 3.5% or so of the library.
SMILES,FBW7 activator,TEAD-YAP inh,MITF inh,GPR151 activ
COCCNC(=S)N/N=C/c1ccc(O)c(O)c1O,-1.2,5.2,107.4*,0.2
COc1ccc(S(=O)(=O)Nc2cccc3c(C)c(C)[nH]c23)cc1,-0.2,44.4*,9.7,1.9
COc1cc(/C=N/N=C2/C(=O)Nc3ccccc32)cc(OC)c1O,-0.1,2.5,-8.1,3.4
O=C(Nc1ccnc2ccccc12)c1ccc(Br)cc1,0.8,60.5*,1.8,0.5
COc1ccc(-c2cnnc(N[C@H]3CCCCNC3=O)n2)cc1,0.2,-19.6,1.8,0.2
Cc1ccc(OCC(=O)NC(=S)Nc2ccccn2)c(Br)c1,-0.2,87.8*,7.4,-2.4
CC(C)=CCCC1=CCC(/C=N/NC(N)=O)C(C)C1 (stereo unspecified),0.4,-10.8,13.6,1.4
Cc1cccc2oc(-c3ccc(N)cc3)nc12,0.0,50.6*,2.0,-2.9
CCCCC[C@H]1O[C@H]1C/C=C\C/C=C\C/C=C\CCCC(=O)O,.,.,-3.1,-2.0
O=C(CSCC(=O)Nc1ccc2nc(SCC(=O)N3CCOCC3)sc2c1)Nc1ccccc1,0.0,17.8,3.5,0.9
O=C(NCCN1CCOCC1)c1cc(Br)ccc1Cl,-0.1,-0.1,8.0,0.2
COc1cc(/C=C2/C(=O)ON=C2c2ccc(Cl)cc2)ccc1O,-0.1,6.3,60.8*,1.9
COc1ccc(-c2cc3c(=O)n(CC(=O)NCCCN4CCCC4=O)ncn3n2)cc1,-0.1,-25.4,-1.4,-0.2
Cc1n[nH]c(=O)nc1N/N=C/c1ccc(O)cc1,-0.3,4.1,9.4,-8.0
N#Cc1ccccc1NC(=O)Cn1ncc(Cl)c(Cl)c1=O,0.2,55.0*,9.8,-1.2
COc1cc(OC)c(OC)cc1/C=C1/N=C(c2ccc(Cl)cc2)OC1=O,0.0,-0.8,14.2,-0.7
Cc1ccc(S(=O)(=O)NC(=O)N2CCC(c3nc(-c4ccncc4)no3)CC2)cc1,0.0,-0.3,0.5,0.1
CCOc1ccc(NC(=O)c2sc3cc(Cl)ccc3c2Cl)cc1,0.0,-2.9,-2.2,-1.1
CCOc1cc([N+](=O)[O-])c2[nH]c(C(=O)O)c(C)c2c1,0.0,45.3*,-8.7,-1.0
Cc1ccc(-n2nnnc2CN2CCN(C(=O)NC3CCCCC3)CC2)cc1,0.9,5.8,23.6,0.5
CCc1cccc(NS(=O)(=O)c2ccc3c4c2CC(=O)N4CC(C)S3)c1 (stereo unspecified),-0.1,36.3*,-2.7,0.3
C/C(CC(C)C)=N/NC(=O)c1ccc(Br)cc1,0.1,-15.5,-15.8,0.0
Cc1sc2ncnc(NCCc3ccc(S(N)(=O)=O)cc3)c2c1C,0.0,36.8*,-0.5,1.2
Cc1ccc(C(=O)N2CCN(c3nc(-c4ccc(F)cc4)cs3)CC2)cc1,0.4,-6.0,-1.5,1.3
O=C(Cc1csc(N2CCOCC2)n1)N/N=C/c1ccc(O)c(O)c1O,-0.8,4.0,65.9*,0.2
SMILES,FBW7 activator,TEAD-YAP inh,MITF inh,GPR151 activ
Nc1cc[n+](CC(=O)c2ccc3c(c2)OCCO3)cc1,-0.1,49.3*,-0.5,-0.1
COc1ccc(-n2nc([N+](=O)[O-])c(=Nc3ccccc3)n2O)cc1,-0.1,54.2*,10.6,-0.4
COc1cc(C2/C(=C(/O)c3ccc(Cl)cc3)C(=O)C(=O)N2CCO)ccc1O (stereo unspecified),0.6,9.2,12.1,-0.9
O=C(CN1CCN(c2ccccc2F)CC1)Nc1ccc2c(c1)OCCO2,0.2,1.7,16.0,-0.6
COc1ccc(-c2nc(Nc3ccc(NC(C)=O)cc3)c3ncn(-c4ccsc4)c3n2)cc1,0.2,43.2*,6.7,0.1
COc1ccc(C)cc1Cn1c(-c2nonc2N)nc2ccccc21,0.2,52.9*,0.3,0.2
COc1ccccc1C(Nc1cc(C)ccn1)c1ccc2cccnc2c1O (stereo unspecified),-0.3,83.8*,23.6,-0.5
CC(=O)c1cccc(-n2nnnc2SCC(=O)N2C(C)CCCC2C)c1 (stereo unspecified),0.0,-0.9,12.4,-0.1
Cc1nnc(N/N=C/c2cc(Cl)ccc2O)[nH]c1=O,-0.2,91.6*,127.2*,1.9
O=C(Nc1ccc2[nH]ncc2c1)c1ccc(OC2CCOCC2)nc1,0.0,47.6*,20.7,-0.4
COc1cc(Br)cc(/C=N/NC(=O)c2cc(C)[nH]n2)c1O,-0.1,18.6,55.0*,0.7
CCN1CCN(Cc2ccc(NC(=O)Nc3ccccc3Cl)cc2)CC1,-0.1,33.7*,18.7,-0.2
N=C1c2ccccc2C(=O)C1c1ccccc1 (stereo unspecified),-0.2,-33.3,64.6*,-0.2
Nc1cccc(OS(=O)(=O)c2ccc(Cl)cc2)c1,0.2,-19.2,-18.0,-0.3
COC(=O)C1=CN(CC2CCCO2)C=C(C(=O)OC)C1c1cccc(Cl)c1 (stereo unspecified),0.2,-7.0,-16.9,0.7
COc1cc(Nc2nc(N3CCCC3CO)nc3c2ncn3-c2ccsc2)cc(OC)c1OC (stereo unspecified),-0.4,18.0,20.4,-0.6
Cc1ccc2oc(-c3ccc(N)cc3)nc2c1,-0.1,69.5*,5.1,-7.3
CCCOc1ccc2ccccc2c1/C=C1\SC(N)=NC1=O,-0.1,52.1*,4.8,0.0
CCOC(=O)c1ccc(NC(=O)C(=O)NCCCOC(C)C)cc1,0.0,6.8,14.8,-0.9
CCCn1c(/C=N/Nc2nc3ccccc3[nH]2)nc2ccccc21,0.0,1.4,17.0,1.3
O=[N+]([O-])c1ccc(OCCCCn2cncn2)cc1,-0.6,6.1,41.2,-0.9
CC(=O)c1ccc(N=c2oc3cc(O)ccc3cc2C(N)=O)cc1,-0.1,60.3*,-4.7,-2.5
Cc1cnc(NC(=O)c2ccc(Cn3ccnc3)cc2)s1,0.0,61.0*,-0.4,-0.6
CON(C)C(=O)c1ccc2c(c1)CC(c1nc3ccc(-c4ccnc(N)n4)cc3[nH]1)CO2 (stereo unspecified),0.1,11.1,25.2,-0.8
COC(=O)c1ccc(C)c(NS(=O)(=O)c2ccc(OC)c(Cl)c2)c1,0.1,41.2*,-5.4,-1.0
SMILES,FBW7 activator,TEAD-YAP inh,MITF inh,GPR151 activ
CC(C(=O)Nc1ncccn1)(c1ccccc1)c1ccccc1,0.0,-2.4,9.6,-1.5
Cc1ccc(Cn2c(CN3CCC(C)CC3)nc3c2c(=O)n(C)c(=O)n3C)cc1,0.1,-7.4,-0.8,1.9
COc1ccc(-n2ncc3c(Nc4cccc5c4CCCC5)ncnc32)cc1,-0.2,47.1*,-3.8,0.7
CCN1CCN(C2CCN(Cc3ccccc3C)CC2)CC1,0.1,-2.6,14.4,-0.2
COC(=O)C1=C(C)NC2=C(C(=O)CC(c3cccs3)C2)C1c1cc(OC)c(Br)cc1OC (stereo unspecified),0.0,60.2*,-2.7,1.0
COc1ccccc1N1C(=O)NC(=O)/C(=C\c2ccc(O)c(O)c2)C1=O,-0.2,-2.9,56.0*,-0.7
Cc1cc(C)c(S(=O)(=O)N2CC(C)OC(C)C2)cc1C (stereo unspecified),0.0,14.3,7.4,0.0
